Laboratory results as given in PubChem BioAssay AID1779 (Sanford-Burnham Center for Chemical Genomics, 2009).
Out of some 290,000 compounds screened, about 160 (0.055%) were called active. Cut-off read from the data, not from the text of the source: active = inhibition above about 50%; inactive = the rest. Shown is part of a subset that was picked to be rich in actives.

biological target: Tyrosine-protein phosphatase non-receptor type 22 (Homo sapiens) (UniProt Q9Y2R2); assay: PTPN22 lymphoid phosphatase activity blockers – biochemical, fluorescence intensity, uHTS (AID 1779); details: recombinant LYP phosphatase, at 11.5 µM, hits give high values;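 note: plate controls were vehicle with enzyme for no effect and no enzyme for full effect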
Sequence (Q9Y2R2 whole entry, looked up): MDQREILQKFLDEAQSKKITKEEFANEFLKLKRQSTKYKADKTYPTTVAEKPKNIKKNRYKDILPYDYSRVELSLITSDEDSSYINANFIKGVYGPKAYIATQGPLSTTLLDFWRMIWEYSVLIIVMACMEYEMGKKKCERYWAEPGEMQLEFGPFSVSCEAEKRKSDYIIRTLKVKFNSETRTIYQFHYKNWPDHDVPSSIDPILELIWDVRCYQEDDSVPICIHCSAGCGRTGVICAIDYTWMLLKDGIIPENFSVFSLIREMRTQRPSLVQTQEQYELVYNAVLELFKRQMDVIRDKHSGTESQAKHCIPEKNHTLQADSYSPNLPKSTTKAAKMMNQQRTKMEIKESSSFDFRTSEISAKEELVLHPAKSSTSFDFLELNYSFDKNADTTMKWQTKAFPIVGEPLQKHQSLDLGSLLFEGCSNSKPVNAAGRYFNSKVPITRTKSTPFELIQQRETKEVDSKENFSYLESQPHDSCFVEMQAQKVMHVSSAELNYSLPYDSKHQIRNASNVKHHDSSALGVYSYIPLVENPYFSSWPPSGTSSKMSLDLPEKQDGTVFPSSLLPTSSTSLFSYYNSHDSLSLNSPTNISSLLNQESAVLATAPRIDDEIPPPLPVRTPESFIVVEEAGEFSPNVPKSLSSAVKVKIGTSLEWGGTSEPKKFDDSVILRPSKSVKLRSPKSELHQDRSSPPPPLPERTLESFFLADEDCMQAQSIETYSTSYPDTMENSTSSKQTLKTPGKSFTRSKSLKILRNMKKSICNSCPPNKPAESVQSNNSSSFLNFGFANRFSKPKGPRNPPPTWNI

**Q.** Which inhibition does the source give for Cc1ccc(-n2ccc(=O)c(C(=O)Nc3ccc(S(=O)(=O)Nc4onc(C)c4C)cc3)n2)cc1 here?
**A.** 2.8% (inactive)

**Q.** Which inhibition does the source give for COc1ccc(NC(=O)CN2C(=O)/C(=C3\SC(=S)N(C4CCS(=O)(=O)C4)C3=O)c3ccccc32)cc1 (configuration not stated) here?
**A.** -5.2% (inactive)

**Q.** How did the inhibition turn out when O=C(O)c1ccc(-n2c(=O)c3ccccc3c3ccccc3c2=O)cc1 was run?
**A.** -4% (inactive)

**Q.** CC1(C)c2ccccc2N2CC(=O)N[C@@]21/C=C/C=C/c1ccccc1 was tested. Which inhibition did it give?
**A.** 8.6% (inactive)

**Q.** With Cc1cc(NC(=O)COC(=O)COc2ccc(Cl)cc2C)c([N+](=O)[O-])cc1C as the compound, how does the inhibition read?
**A.** 5.9% (inactive)

**Q.** How did the inhibition turn out when CCOC(=O)C1=C(C)NC(=S)NC1c1ccc(-c2cccc(Cl)c2C)o1 (configuration not stated) was run?
**A.** 8.2% (inactive)

**Q.** How did the inhibition turn out when CCC(=O)Nc1ccc2nc3c(=O)[nH]c(=S)[nH]c3nc2c1 was run?
**A.** -5.4% (inactive)

**Q.** Cc1nnc(SCc2cccs2)[nH]c1=O was tested. Which inhibition did it give?
**A.** -5.9% (inactive)

**Q.** How did the inhibition turn out when CCC(C)n1c(C)nc2c(c1=O)c1nc3ccccc3nc1n2CCC1=CCCCC1 (configuration not stated) was run?
**A.** 7.5% (inactive)

**Q.** COc1cc2c(C(=O)Nc3ccccc3F)cn(C)c(=O)c2cc1OC was tested. Which inhibition did it give?
**A.** -10.5% (inactive)

**Q.** Which inhibition does the source give for O=C(O)CCCN1C(=O)/C(=C\c2ccc(-c3nc4ccccc4s3)o2)SC1=S here?
**A.** 6.8% (inactive)

**Q.** O=C(CCN1C(=O)C2CC=C(Cl)CC2C1=O)NCc1ccccc1 (configuration not stated) was tested. Which inhibition did it give?
**A.** -1.9% (inactive)

**Q.** How did the inhibition turn out when CN(C)CCCNc1nc(-c2ccccc2)nc2ccccc12 was run?
**A.** -1.4% (inactive)

**Q.** With COc1ccc(N2C(=O)CC(NC34CC5CC(CC(C5)C3)C4)C2=O)c(OC)c1 (configuration not stated) as the compound, how does the inhibition read?
**A.** -6.7% (inactive)

**Q.** How did the inhibition turn out when CCCCc1nc(S(=O)(=O)c2ccc(Cl)cc2)c(N2CCOCC2)o1 was run?
**A.** -7.7% (inactive)

**Q.** For CCc1cc(-c2n[nH]c(=S)n2CC(C)C)cs1, which inhibition is on record?
**A.** 5.1% (inactive)

**Q.** With CCOC(=O)C1=C(CP(=O)(c2ccccc2)c2ccccc2)NC(=O)NC1c1ccc(OC)cc1 (configuration not stated) as the compound, how does the inhibition read?
**A.** 4% (inactive)

**Q.** For Clc1ccccc1CNCC1CCCO1 (configuration not stated), which inhibition is on record?
**A.** -13.9% (inactive)

**Q.** How did the inhibition turn out when CCn1c(N)nc2c1c(=O)n(C)c(=O)n2C was run?
**A.** 0.4% (inactive)

**Q.** O=C(O)C1CCC(N2C(=O)c3c(Cl)c(Cl)c(Cl)c(Cl)c3C2=O)CC1 (configuration not stated) was tested. Which inhibition did it give?
**A.** 94.2% (active)

**Q.** O=C(NCCc1ccccn1)C1CCN(S(=O)(=O)c2ccc(Cl)cc2)CC1 was tested. Which inhibition did it give?
**A.** -6.8% (inactive)

**Q.** For Cc1cc(Cl)ccc1OCc1n[nH]c(=S)n1C1CCCCC1, which inhibition is on record?
**A.** 4% (inactive)

**Q.** O=C(NCc1ccccc1)C(c1ccccc1F)N(CC1CCCO1)C(=O)c1ccccn1 (configuration not stated) was tested. Which inhibition did it give?
**A.** -7.1% (inactive)

**Q.** For Cc1cccc(N2CCN(C(=O)Cn3c(=O)[nH]c4ccsc4c3=O)CC2C)c1 (configuration not stated), which inhibition is on record?
**A.** -8.5% (inactive)

**Q.** How did the inhibition turn out when COc1ccc(N(CC(=O)NCCSC(C)(C)C)S(C)(=O)=O)c(OC)c1 was run?
**A.** -6.6% (inactive)

**Q.** With O=C(O)c1ccc(NC(=S)NC(=O)c2ccc(-c3ccc(Br)cc3)o2)cc1 as the compound, how does the inhibition read?
**A.** 86.9% (active)

**Q.** Which inhibition does the source give for Cc1cccc(-n2cc(CN3CCN(C(=O)c4ncn[nH]4)CC3)c(-c3cccc(F)c3)n2)c1 here?
**A.** 56.5% (active)

**Q.** With CC(=O)NCCNC(=O)CNC(=O)c1ccc(Cl)cc1 as the compound, how does the inhibition read?
**A.** -1.1% (inactive)

**Q.** With N#C/C(=C/c1ccc(OCc2ccc(C(=O)O)cc2)cc1)C(=O)Nc1ccccc1 as the compound, how does the inhibition read?
**A.** -4.6% (inactive)

**Q.** For O=C(N/N=C/c1ccccn1)c1ccc(Cl)c(Cl)c1, which inhibition is on record?
**A.** 72% (active)

**Q.** For COc1ccc(C(=O)Nc2ccc(Cl)cc2C(=O)NCc2ccco2)cc1OC, which inhibition is on record?
**A.** 0.7% (inactive)

**Q.** How did the inhibition turn out when Cc1cccc(NC(=O)CN2C(=O)/C(=C3\SC(=S)N(CC4CCCO4)C3=O)c3ccccc32)c1 (configuration not stated) was run?
**A.** -7.3% (inactive)

**Q.** With O=C(CCN1C(=O)C2CC=C(Cl)CC2C1=O)NCc1ccco1 (configuration not stated) as the compound, how does the inhibition read?
**A.** 55.2% (active)

**Q.** How did the inhibition turn out when Cc1ccc(S(=O)(=O)c2nc(-c3ccccc3)oc2NCCN2CCOCC2)cc1 was run?
**A.** 67.9% (active)

**Q.** Which inhibition does the source give for O=C(OC1CCCCC1)c1ccc2c(c1)C1C=CCC1C(C(=O)O)N2 (configuration not stated) here?
**A.** 64% (active)

**Q.** Which inhibition does the source give for CCOC(=O)NC(=O)C(=CNc1ccc(C)cc1)C(=O)NC(=O)OCC here?
**A.** 57.4% (active)

**Q.** O=C(CNC(=O)c1ccc(F)cc1)NCc1ccc(Cl)cc1 was tested. Which inhibition did it give?
**A.** -3% (inactive)

**Q.** For CCCNC(=O)c1ccccc1N1CCN(CCCCN2C(=O)C3CCCCN3C2=O)CC1 (configuration not stated), which inhibition is on record?
**A.** -16.7% (inactive)

**Q.** For COc1cc(/C=N/NC(=O)c2cc(-c3ccccc3OC(C)C)nc3ccccc23)ccc1O, which inhibition is on record?
**A.** 4.4% (inactive)

**Q.** O=C(O)C1CCCCC1C(=O)Nc1ccc(Cl)cc1 (configuration not stated) was tested. Which inhibition did it give?
**A.** -1.6% (inactive)

**Q.** Which inhibition does the source give for O=C(O)C1CCC(N2C(=O)c3cccc([N+](=O)[O-])c3C2=O)CC1 (configuration not stated) here?
**A.** -7.1% (inactive)

**Q.** Which inhibition does the source give for CCCc1nc2c(=O)n(C)c(=O)nc-2n(C)n1 here?
**A.** 79% (active)

**Q.** With CC(=O)N1c2c(cc(Br)cc2S(=O)(=O)N2CCCCC2)CC1C (configuration not stated) as the compound, how does the inhibition read?
**A.** -0.1% (inactive)

**Q.** How did the inhibition turn out when CC(=O)CCn1cnc([N+](=O)[O-])n1 was run?
**A.** -3.7% (inactive)

**Q.** For c1ccc(-c2cc(N3CCOCC3)nc3ccccc23)cc1, which inhibition is on record?
**A.** 2.6% (inactive)

**Q.** O=C(COc1ccccc1F)Nc1cc(S(=O)(=O)N2CCOCC2)ccc1N1CCOCC1 was tested. Which inhibition did it give?
**A.** -1.3% (inactive)

**Q.** With CC(=O)Nc1ccc(NC(=O)C2C3C=CC(C3)C2C(=O)O)cc1 (configuration not stated) as the compound, how does the inhibition read?
**A.** -6.4% (inactive)
